# Laboratory results published in PubChem BioAssay.
# The source made the active and inactive calls.
# Key:
# [1] = target: Albumin (Bos taurus) (UniProt P02769); experiment: bovine serum albumin binders on microarray, profiling panel, artefact control for SMM control protein annotation, biochemical, small-molecule microarray, Alexa647 label, 635/667 nm fluorescence (AID 1118); conditions: BSA-A647 binding, fluorescence 635 nm, higher = more signal;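 also: score merges 667 nm emission intensity and signal-to-noise per printed compound spot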
# Albumin (Bos taurus), sequence (P02769 whole entry, looked up): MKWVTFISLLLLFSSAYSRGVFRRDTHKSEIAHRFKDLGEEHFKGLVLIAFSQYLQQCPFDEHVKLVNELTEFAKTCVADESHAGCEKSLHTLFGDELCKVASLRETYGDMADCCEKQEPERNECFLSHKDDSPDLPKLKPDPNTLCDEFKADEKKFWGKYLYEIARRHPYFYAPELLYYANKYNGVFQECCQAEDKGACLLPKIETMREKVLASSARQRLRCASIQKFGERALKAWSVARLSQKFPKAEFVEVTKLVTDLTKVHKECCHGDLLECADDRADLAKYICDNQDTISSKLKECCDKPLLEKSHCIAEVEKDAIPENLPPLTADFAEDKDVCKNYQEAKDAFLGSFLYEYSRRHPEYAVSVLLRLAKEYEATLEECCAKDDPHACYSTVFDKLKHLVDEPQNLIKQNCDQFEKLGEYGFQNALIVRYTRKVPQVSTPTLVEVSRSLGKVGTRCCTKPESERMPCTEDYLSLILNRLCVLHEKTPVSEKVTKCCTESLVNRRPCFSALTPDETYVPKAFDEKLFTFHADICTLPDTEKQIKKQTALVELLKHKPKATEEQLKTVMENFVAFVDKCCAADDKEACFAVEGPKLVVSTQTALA
# [2] = small-molecule microarray binders of probe aXIP, primary screen, biochemical, NeuroSMM set, 635/667 nm fluorescence (AID 1119); conditions: higher = more signal, called active from +8 up or from −8 down;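 also: probe is the protein aXip251-270 applied at 1 µg/mL to compound-printed slides; binding of probe to printed compounds measured as 667 nm fluorescence plus signal to noise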
# [3] = small-molecule binders of probe aNOTCH3, primary screen, biochemical, small-molecule microarray, 635/667 nm fluorescence (AID 1120); conditions: higher = more signal;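 also: probe is a biotin-tagged antibody raised against NOTCH3 rather than NOTCH3 protein; score merges spot fluorescence near 667 nm with spot signal to noise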
# [4] = small-molecule binders of probe aNOTCH2, primary screen, biochemical, small-molecule microarray, 635/667 nm fluorescence (AID 1121); conditions: higher = more signal;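 also: score merges feature fluorescence read at 667 nm with its signal to noise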
# [5] = target: Carbonic anhydrase 2 (Homo sapiens) (UniProt P00918); experiment: CAII small-molecule binders, profiling panel, biochemical, small-molecule microarray, Alexa647-labelled CAII (AID 1122); conditions: CAII-A647 binding fluorescence, higher = more signal
# [6] = COS7 lysate on small-molecule microarray, probe aHis, 635 nm (AID 1123); conditions: COS7 cell lysate, fluorescence, higher = more signal;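 also: z-score combines 667nm fluorescence intensity with signal-to-noise per printed compound spot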
# [7] = compound binding in COS7 lysate, probe aLAP1, primary screen, cell lysate, small-molecule microarray (AID 1124); conditions: probe aLAP1, fluorescence, higher = more signal;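 also: lysate comes from COS7 cells expressing LAP1 and is applied at 0.3 µg/mL; score merges spot fluorescence near 667 nm with signal-to-noise over triplicate slides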
# [8] = test system: Sam68 (KHDRBS1); experiment: Sam68 small-molecule binders, primary screen, biochemical, small-molecule microarray, 635 nm fluorescence (AID 1125); conditions: small-molecule microarray binding, higher = more signal;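 also: score merges 667 nm channel intensity with signal to noise over triplicate slides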
# [9] = test system: Chordin-like protein 2 (CHRDL2); experiment: CHRDL2 small-molecule binders, primary screen, biochemical, small-molecule microarray, 635 nm fluorescence (AID 1126); conditions: small-molecule microarray binding, fluorescence 635 nm; higher = more signal;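 also: printed compound slides probed with Chrdl2 protein at 4 µg/mL for 1 h at 4 C; score merges 667 nm emission intensity with signal to noise over three replicate slides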
# [10] = target: Concanavalin-A (Canavalia ensiformis) (UniProt P02866); experiment: ConA small-molecule binders, primary screen, artefact control for SMM control protein annotation, biochemical, small-molecule microarray, Alexa647 label, 635 nm (AID 1127); conditions: ConA-A647 binding fluorescence, higher = more signal;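 also: z combines 667 nm emission intensity with signal-to-noise across three replicate slides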
# Concanavalin-A (Canavalia ensiformis), sequence (P02866 whole entry, looked up): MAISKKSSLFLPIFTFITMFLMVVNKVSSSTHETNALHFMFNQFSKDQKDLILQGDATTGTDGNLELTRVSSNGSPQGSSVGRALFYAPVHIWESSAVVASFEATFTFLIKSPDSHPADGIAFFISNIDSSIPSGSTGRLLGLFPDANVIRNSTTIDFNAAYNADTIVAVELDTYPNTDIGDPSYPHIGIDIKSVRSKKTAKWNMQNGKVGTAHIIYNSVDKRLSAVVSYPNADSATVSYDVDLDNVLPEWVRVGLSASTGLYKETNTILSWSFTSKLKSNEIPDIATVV
# [11] = anti-His antibody binders, primary screen, artefact control for SMM control protein annotation, biochemical, small-molecule microarray, 635 nm fluorescence (AID 1128); conditions: anti-His Alexa647 antibody binding, higher = more signal;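 also: score merges feature fluorescence with signal-to-noise for each printed compound spot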
# [12] = test system: Human papillomavirus type 1a E7 protein (residues 1-88); experiment: HPV1a E7 small-molecule binders, primary screen, biochemical, small-molecule microarray, residues 1-88, 635 nm (AID 1129); conditions: small-molecule microarray binding, fluorescence 635 nm; higher = more signal
# [13] = target: Focal adhesion kinase 1 (Homo sapiens) (UniProt Q05397); experiment: small-molecule microarray binders of FAK, primary screen, biochemical, 635/667 nm fluorescence, BSA, DTT (AID 1130); conditions: PTK2 binding, 635 nm fluorescence, higher = more signal;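 also: composite of spot emission at 667 nm and signal to noise over triplicate slides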
# Focal adhesion kinase 1 (Homo sapiens), sequence (Q05397 whole entry, looked up): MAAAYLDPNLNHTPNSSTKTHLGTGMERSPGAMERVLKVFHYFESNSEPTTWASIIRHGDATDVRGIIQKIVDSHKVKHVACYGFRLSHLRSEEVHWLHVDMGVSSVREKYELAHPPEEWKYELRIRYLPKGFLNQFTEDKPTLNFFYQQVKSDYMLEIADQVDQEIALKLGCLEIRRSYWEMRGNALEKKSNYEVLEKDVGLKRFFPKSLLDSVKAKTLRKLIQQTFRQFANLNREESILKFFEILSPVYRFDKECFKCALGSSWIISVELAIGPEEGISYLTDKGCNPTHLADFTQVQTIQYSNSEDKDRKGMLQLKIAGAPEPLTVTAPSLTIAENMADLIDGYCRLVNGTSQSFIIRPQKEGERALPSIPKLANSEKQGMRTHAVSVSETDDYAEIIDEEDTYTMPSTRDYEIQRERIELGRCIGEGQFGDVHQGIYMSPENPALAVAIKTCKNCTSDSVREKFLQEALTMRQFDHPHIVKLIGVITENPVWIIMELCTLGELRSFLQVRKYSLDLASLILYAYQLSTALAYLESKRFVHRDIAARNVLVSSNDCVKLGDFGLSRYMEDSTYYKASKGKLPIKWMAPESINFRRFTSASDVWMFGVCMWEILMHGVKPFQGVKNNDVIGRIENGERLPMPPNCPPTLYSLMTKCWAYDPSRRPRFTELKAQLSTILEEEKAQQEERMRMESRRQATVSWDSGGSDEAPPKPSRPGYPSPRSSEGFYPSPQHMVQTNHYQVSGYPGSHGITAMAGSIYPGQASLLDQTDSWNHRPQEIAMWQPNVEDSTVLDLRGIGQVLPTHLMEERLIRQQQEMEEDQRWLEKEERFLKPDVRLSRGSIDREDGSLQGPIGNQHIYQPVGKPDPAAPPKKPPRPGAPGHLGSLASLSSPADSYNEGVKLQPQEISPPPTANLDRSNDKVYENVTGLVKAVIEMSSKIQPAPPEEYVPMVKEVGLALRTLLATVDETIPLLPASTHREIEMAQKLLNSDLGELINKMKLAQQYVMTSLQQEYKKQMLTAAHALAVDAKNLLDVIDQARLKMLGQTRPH
# [14] = test system: Fibrinogen (Alexa647-labelled); experiment: fibrinogen binders on compound microarrays, profiling panel, artefact control for SMM control-protein annotation, biochemical, small-molecule microarray, 635/667 nm fluorescence (AID 1131); conditions: fibrinogen-A647 binding fluorescence, higher = more signal;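 also: z-score merges 667 nm fluorescence with per-spot signal-to-noise over triplicate slides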
# [15] = target: Follistatin (Homo sapiens) (UniProt P19883); experiment: follistatin binders on small-molecule microarrays, primary screen, biochemical, small-molecule microarray, 635/667 nm fluorescence (AID 1132); conditions: FST binding, 635 nm fluorescence, higher = more signal
# Follistatin (Homo sapiens), sequence (P19883 whole entry, looked up): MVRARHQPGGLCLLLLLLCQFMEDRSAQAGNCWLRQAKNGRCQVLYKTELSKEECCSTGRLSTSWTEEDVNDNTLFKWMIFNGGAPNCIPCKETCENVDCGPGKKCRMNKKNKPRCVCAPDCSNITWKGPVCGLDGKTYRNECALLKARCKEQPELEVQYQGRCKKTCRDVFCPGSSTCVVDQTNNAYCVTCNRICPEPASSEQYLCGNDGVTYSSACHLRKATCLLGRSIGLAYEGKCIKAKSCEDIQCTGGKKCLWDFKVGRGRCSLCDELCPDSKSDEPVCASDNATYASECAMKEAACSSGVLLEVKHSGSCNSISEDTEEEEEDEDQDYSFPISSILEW
# [16] = target: Fibroblast growth factor 2 (Homo sapiens) (UniProt P09038); experiment: FGF2 binders on small-molecule microarrays, primary screen, biochemical, small-molecule microarray, 635/667 nm fluorescence (AID 1133); conditions: small-molecule microarray binding, FGF2, fluorescence 635/667; higher = more signal
# Fibroblast growth factor 2 (Homo sapiens), sequence (P09038 whole entry, looked up): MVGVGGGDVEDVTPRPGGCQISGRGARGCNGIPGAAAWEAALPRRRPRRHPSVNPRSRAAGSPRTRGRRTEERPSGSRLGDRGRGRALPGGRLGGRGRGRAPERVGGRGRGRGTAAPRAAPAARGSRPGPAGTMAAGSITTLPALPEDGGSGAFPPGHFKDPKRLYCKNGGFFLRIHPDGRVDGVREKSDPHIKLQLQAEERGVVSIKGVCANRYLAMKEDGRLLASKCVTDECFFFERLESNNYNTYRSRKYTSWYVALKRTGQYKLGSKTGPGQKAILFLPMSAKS
# [17] = mitochondrial membrane potential change in A549 cells, profiling panel, cell-based, JC-1 fluorescence, basal, 24 h, 100 nL (AID 1138); conditions: higher = more signal;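 also: A549 lung adenocarcinoma cells under basal conditions with no added stimulus; test concentration not given here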
# [18] = test system: Lefty1; experiment: Lefty1 binders on small-molecule microarrays, primary screen, biochemical, small-molecule microarray, 635/667 nm fluorescence (AID 1139); conditions: small-molecule microarray binding, fluorescence 635/667; higher = more signal
# [19] = test system: wheat germ agglutinin (Triticum aestivum), Alexa647-labelled; experiment: wheat germ agglutinin binders on compound microarrays, profiling panel, artefact control for SMM control-protein annotation, biochemical, small-molecule microarray, 635/667 nm fluorescence (AID 1140); conditions: WGA-A647 binding, 635 nm fluorescence, higher = more signal;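 also: score merges 667 nm feature emission with signal to noise over triplicate slides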
# [20] = target: Luciferin 4-monooxygenase (Photinus pyralis) (UniProt P08659); experiment: firefly luciferase enzyme inhibitors, primary screen, biochemical, luminescence, purified enzyme, 2006 set (AID 1141); conditions: SteadyGlo luminescence, 30 min, higher = more signal, called active from +8 up or from −8 down;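 also: cell-free assay with purified firefly luciferase at 100 ng per well in PBS; test concentration not given here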
# Luciferin 4-monooxygenase (Photinus pyralis), sequence (P08659 whole entry, looked up): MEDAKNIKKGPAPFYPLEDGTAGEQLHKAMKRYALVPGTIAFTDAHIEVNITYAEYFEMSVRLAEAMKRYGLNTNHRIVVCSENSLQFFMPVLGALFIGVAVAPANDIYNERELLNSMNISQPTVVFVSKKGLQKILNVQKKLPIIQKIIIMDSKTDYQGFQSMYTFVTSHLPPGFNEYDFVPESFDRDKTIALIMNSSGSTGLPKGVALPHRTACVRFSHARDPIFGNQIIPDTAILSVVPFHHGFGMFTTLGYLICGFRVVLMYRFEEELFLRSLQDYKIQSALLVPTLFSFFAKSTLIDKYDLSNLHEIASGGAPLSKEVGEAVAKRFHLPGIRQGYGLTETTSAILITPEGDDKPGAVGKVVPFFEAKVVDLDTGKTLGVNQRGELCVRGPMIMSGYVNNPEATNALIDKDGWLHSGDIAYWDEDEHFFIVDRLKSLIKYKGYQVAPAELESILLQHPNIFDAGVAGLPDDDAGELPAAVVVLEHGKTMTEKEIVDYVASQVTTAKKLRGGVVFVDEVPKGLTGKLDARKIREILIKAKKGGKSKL
structure (smiles),measurement,setting,value
COc1ccc(O[C@H]2C=C[C@@H](c3ccccc3)O[C@@H]2CON=C(C)CCC(=O)OC[C@H]2O[C@H](c3ccccc3)C=C[C@@H]2Oc2ccc(OC)cc2)cc1,composite z-score,[1],0.12
same,composite Z-score,[2],0.456 (inactive)
same,composite z-score,[3],-0.165
same,composite z-score,[4],-0.123
same,composite z-score,[5],-0.62
same,composite z-score,[6],-1.14
same,composite z-score,[7],-0.295
same,composite z-score,[8],-2.54
same,composite z-score,[9],-0.633
same,composite z-score,[10],-0.652
same,composite z-score,[11],0.704
same,composite z-score,[12],-2.01
same,composite z-score,[13],-0.204
same,composite z-score,[14],-0.218
same,composite z-score,[15],-0.174
same,composite z-score,[16],-0.922
same,z-score,[17],0.0976
same,composite z-score,[18],-0.162
same,composite z-score,[19],-1.13
same,z-score,[20],1.27 (inactive)
CCOC(=O)[C@H](Cc1ccccc1)NC(=O)CCC1CC(OC(=O)NCCc2ccc(F)cc2)CC2(CCCC(COC(=O)NCCCN3CCCC3=O)O2)O1 (stereo not given in full),composite z-score,[1],0.468
same,composite Z-score,[2],0.0773 (inactive)
same,composite z-score,[3],0.0479
same,composite z-score,[4],-0.078
same,composite z-score,[5],0.0851
same,composite z-score,[6],0.776
same,composite z-score,[7],0.129
same,composite z-score,[8],1.29
same,composite z-score,[9],0.294
same,composite z-score,[10],1.1
same,composite z-score,[11],0.688
same,composite z-score,[12],0.902
same,composite z-score,[13],0.494
same,composite z-score,[14],0.552
same,composite z-score,[15],0.578
same,composite z-score,[16],0.37
same,z-score,[17],0.837
same,composite z-score,[18],0.461
same,composite z-score,[19],0.374
same,z-score,[20],-0.241 (inactive)
CO[C@H]1COC(=O)[C@@H]2CCCN2C(=O)CC=C[C@@H](C)[C@H](OC)COC(=O)[C@@H](OCc2ccccc2)C=C[C@@H]1C,composite z-score,[1],-0.761
same,composite Z-score,[2],-1.04 (inactive)
same,composite z-score,[3],0.114
same,composite z-score,[4],-0.115
same,composite z-score,[5],-0.499
same,composite z-score,[6],-0.756
same,composite z-score,[7],-0.549
same,composite z-score,[8],-0.11
same,composite z-score,[9],1.33
same,composite z-score,[10],-0.4
same,composite z-score,[11],-0.228
same,composite z-score,[12],-1.15
same,composite z-score,[13],0.0122
same,composite z-score,[14],-0.557
same,composite z-score,[15],1.27
same,composite z-score,[16],1.02
same,z-score,[17],0.0486
same,composite z-score,[18],1.5
same,composite z-score,[19],-0.83
same,z-score,[20],0.168 (inactive)
CCN1C(=O)[C@H]2[C@H]3[C@H](O)[C@H](O)CC(=O)[C@H]3CC[C@H]2C1=O,composite z-score,[1],0.234
same,composite Z-score,[2],-0.274 (inactive)
same,composite z-score,[3],-0.0921
same,composite z-score,[4],-0.0793
same,composite z-score,[5],0.0164
same,composite z-score,[6],-0.209
same,composite z-score,[7],0.0555
same,composite z-score,[8],0.47
same,composite z-score,[9],0.689
same,composite z-score,[10],0.541
same,composite z-score,[11],0.463
same,composite z-score,[12],0.809
same,composite z-score,[13],0.0493
same,composite z-score,[14],0.861
same,composite z-score,[15],0.486
same,composite z-score,[16],0.485
same,z-score,[17],-0.335
same,composite z-score,[18],0.559
same,composite z-score,[19],0.145
same,z-score,[20],-0.371 (inactive)
CC(CCN1CCCCc2nc(C)c(C)cc21)=NO[C@@H](C)c1cn([C@H](CO)Cc2ccccc2)nn1,composite z-score,[1],0.779
same,composite Z-score,[2],0.364 (inactive)
same,composite z-score,[3],0.0833
same,composite z-score,[4],-0.14
same,composite z-score,[5],0.464
same,composite z-score,[6],-0.01
same,composite z-score,[7],-0.248
same,composite z-score,[8],0.719
same,composite z-score,[9],0.953
same,composite z-score,[10],0.249
same,composite z-score,[11],1.67
same,composite z-score,[12],0.285
same,composite z-score,[13],0.321
same,composite z-score,[14],0.624
same,composite z-score,[15],0.915
same,composite z-score,[16],0.545
same,z-score,[17],0.868
same,composite z-score,[18],0.828
same,composite z-score,[19],-0.101
same,z-score,[20],0.175 (inactive)
